Measurements reported in PubChem BioAssay.
The source made the active and inactive calls.

Test: optical density change of DRC41 E. coli – strain DRC41, OD650, 24 h, E. coli filamentation project, primary screen (AID 1093);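 also: MC1000 strain lacking acrAB efflux and sulA so SOS filamentation is blocked; test concentration not given here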
Conditions: E. coli DRC41 growth, higher = more signal, called active from +8 up or from −8 down

| SMILES | z-score |
| --- | --- |
| CN(C)C(=O)[C@]1(CCC(=O)OC(C)(C)C)N=C(c2ccc(OCCCO)cc2)O[C@@H]1c1ccccc1N=[N+]=[N-] | 0.515 (inactive) |
| C=CCC(OC(C)=O)[C@@H]1[C@@H](N(Cc2cc3ccccc3o2)C(=O)c2ccc(C)cc2)c2cc(OCCCO)ccc2N1C(=O)c1ccc2ccccc2c1 (some centres undefined) | 1.65 (inactive) |
| COC(=O)[C@@]1(Cc2ccc(OC)cc2)[C@H]2c3cc(C(=O)N4CCCC4)n(Cc4ccccn4)c3C[C@H]2CN1C(=O)c1ccccc1 | 0.245 (inactive) |
| Cc1ccc(S[C@]2(C(=O)NCc3ccccc3)CC(=O)N(Cc3ccccc3Cl)[C@@H]2c2ccc(CO)cc2I)cc1 | -0.592 (inactive) |
| COc1ccc([Si](C)(C)[C@@H]2[C@@H](CCn3cc([C@H](O)c4ccccc4)nn3)O[C@]3(C(=O)N(Cc4cccc(N5CCOC5=O)c4)c4ccccc43)[C@H]2C)cc1 | 0.894 (inactive) |
| CCN(CC)c1ccc(N2CC=CC34O[C@@H]5/C=C\CCCOC(=O)C5[C@H]3C(=O)N(C(CO)C(C)C)[C@@H]4C2=O)cc1 (some centres undefined) | -0.309 (inactive) |
| Cc1ccc(S[C@]2(C(=O)NC3CC3)CC(=O)N(Cc3ccccc3)[C@@H]2c2ccc(CO)cc2)cc1 | -0.445 (inactive) |
| O=C1OCCC/C=C\[C@H]2OC34C=CCN(Cn5nnc6ccccc65)C(=O)[C@H]3N(CCCCCO)C(=O)[C@@H]4C12 (some centres undefined) | 0.498 (inactive) |
| CCN(CC)c1ccc(N2CC=CC34O[C@@H]5C=CCCOC(=O)C5[C@H]3C(=O)N(CCCCCO)[C@@H]4C2=O)cc1 (some centres undefined) | 2.85 (inactive) |
| O=C1O[C@@H](c2ccccc2)[C@@H](c2ccccc2)N2[C@@H](c3ccccc3OCCO)[C@]3(C(=O)Nc4ccc(C#CC5(O)CCCCCC5)cc43)[C@@H](C(=O)Nc3nc4ccccc4s3)[C@H]12 | 0.0499 (inactive) |
| CCOC(=O)C1=C[C@@H](C(C)C)N(S(=O)(=O)c2ccc(C)cc2)[C@H]1c1ccc(C(C)C)cc1 | -0.35 (inactive) |
| C=CCC(OC(C)=O)[C@@H]1[C@@H](N(Cc2cccc3ccccc23)C(=O)c2cccc3ccccc23)c2cc(OCCCO)ccc2N1C(=O)c1ccc2ccccc2n1 (some centres undefined) | -0.764 (inactive) |
| [N-]=[N+]=NCc1ccccc1C[C@]1(C(=O)NCCN2CCOCC2)N=C(c2ccc(OCCCO)cc2)O[C@H]1c1ccccc1N=[N+]=[N-] | 1.16 (inactive) |
| CC1=C2[C@@H](CCc3ccccc3)OB(O)C[C@@H]2n2c(=O)n(-c3ccccc3)c(=O)n2C1 | -0.296 (inactive) |
| COc1cc2c(cc1OC)CN(C(=O)[C@@H]1[C@H]3C(=O)O[C@H](c4ccccc4)[C@H](c4ccccc4)N3[C@H](c3ccccc3OCCO)[C@@]13C(=O)Nc1ccc(C#CCNC(N)=O)cc13)CC2 | 0.912 (inactive) |
| C=C[C@H](C)[C@@H](O)c1ccc(O)c2ccccc12 | 0.149 (inactive) |
| O=C1O[C@H](c2ccccc2)[C@H](c2ccccc2)N2[C@H]1[C@@H](C(=O)O)[C@]1(C(=O)Nc3ccc(C#CC4(O)CCCCCC4)cc31)[C@H]2c1ccc(OCCO)cc1 | -0.831 (inactive) |
| CC(=CC1CCCCC1)[C@@H](NC(=O)c1ccc(C(F)(F)F)cc1)c1ccc(-c2ccccc2)cc1 | -1.33 (inactive) |
| CN1C(=O)C2C(C1=O)C1C=C(CCCO)C2C(c2cccs2)N1C (centres undefined) | 0.729 (inactive) |
| CC(C)NC(=O)[C@@]1(Cc2ccccc2I)c2ccccc2C(=O)N(Cc2ccccc2)[C@H]1c1ccc(CO)cc1 | -0.408 (inactive) |
| C=C(COC)C(=O)CC[C@H](OC(C)=O)c1cccc(OCCO)c1 | 0.896 (inactive) |
| [N-]=[N+]=NCc1ccccc1[C@H]1OC(c2ccc(OCCCO)cc2)=N[C@@]1(CCS(=O)(=O)c1ccccc1)C(=O)N1CCOCC1 | 0.151 (inactive) |
| COC(=O)[C@@]1(Cc2ccc(OC)cc2)[C@H]2c3cc(C(=O)N4CCCC4)n(CCc4c[nH]c5cc(F)ccc45)c3C[C@H]2CN1C(=O)c1ccccc1 | 0.332 (inactive) |
| CC(C)CNC(=O)[C@@H]1c2ccccc2C(=O)N(Cc2cc(C(F)(F)F)cc(C(F)(F)F)c2)[C@H]1c1ccc(CO)cc1 | -0.381 (inactive) |
| [N-]=[N+]=NCc1ccccc1[C@@H]1OC(c2ccc(OCCCO)cc2)=N[C@]1(Cc1ccccc1)C(=O)N1CCCCC1 | 1.47 (inactive) |
| CC(=O)C1=CCC(c2ccccc2)N(S(=O)(=O)c2ccc(C)cc2)C1 (centres undefined) | -1.03 (inactive) |

Test: probe aLefty2 binding to arrayed compounds – biochemical, biotinylated probe, 635/667 nm fluorescence, primary screen (AID 1094);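 also: score merges spot fluorescence near 667 nm with spot signal-to-noise ratio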
Conditions: small-molecule microarray, higher = more signal

| SMILES | composite z-score |
| --- | --- |
| C=CCOC(=O)[C@H]1[C@@H]2C(=O)O[C@@H](c3ccccc3)[C@@H](c3ccccc3)N2[C@@H](c2ccc(OCCOC(=O)[C@@H]3C[C@@H]4C(=O)N5CCC[C@H]5C(=O)N4[C@@H]3c3ccc(O)cc3)cc2)[C@]12C(=O)Nc1ccccc12 | -0.0984 |
| CC(C)OC(=O)CC(=O)CC(O)c1ccc(C#N)cc1 (centres undefined) | 0.403 |
| O=C(OCCF)C1=CCC(c2cccc(Cl)c2)O1 (centres undefined) | -0.141 |
| [N-]=[N+]=NCc1ccccc1[C@@H]1OC(c2ccc(OCCCO)cc2)=N[C@]1(Cc1ccccc1N=[N+]=[N-])C(=O)NCc1ccccc1 | 0.139 |
| COc1ccc(C(O)C2C=CC3C(=O)N(c4ccccc4)C(=O)C3N2Nc2ccc([N+](=O)[O-])cc2)cc1OCc1ccccc1 (centres undefined) | 1.25 |
| Cc1ccccc1C(O)C1C=CC2C(=O)N(C)C(=O)C2N1N1CCCCC1 (centres undefined) | 0.331 |
| COCCOC(=O)N1C(=O)[C@@]2(c3cc(C#CCNC(N)=O)ccc31)[C@H](c1ccccc1OCCO)N1[C@H](c3ccccc3)[C@H](c3ccccc3)OC(=O)[C@H]1[C@@H]2C(N)=O | -0.0823 |
| O=C1C2C=CC(C(O)c3cccs3)N(Nc3ccccc3F)C2C(=O)N1c1ccccc1 (centres undefined) | 0.0166 |
| COC(=O)C1=CC(CCCO)=CC(C2CC2)N(Cc2sc3ccccc3c2Cl)C=C1C(=O)OC (centres undefined) | 0.198 |
| COCCOC(=O)N1C(=O)[C@@]2(c3cc(C#Cc4ccc(OC)cc4)ccc31)[C@H](C(=O)N1CCN(c3ncccn3)CC1)[C@H]1C(=O)O[C@H](c3ccccc3)[C@H](c3ccccc3)N1[C@@H]2c1ccc(O)cc1 | -0.247 |
| CN(C)C(=O)[C@]1(CCC(=O)OC(C)(C)C)N=C(c2ccc(OCCCO)cc2)O[C@@H]1c1ccccc1N=[N+]=[N-] | 0.17 |
| C=CCC(OC(C)=O)[C@@H]1[C@@H](N(Cc2cc3ccccc3o2)C(=O)c2ccc(C)cc2)c2cc(OCCCO)ccc2N1C(=O)c1ccc2ccccc2c1 (some centres undefined) | -0.0258 |
| COC(=O)[C@@]1(Cc2ccc(OC)cc2)[C@H]2c3cc(C(=O)N4CCCC4)n(Cc4ccccn4)c3C[C@H]2CN1C(=O)c1ccccc1 | 0.346 |
| Cc1ccc(S[C@]2(C(=O)NCc3ccccc3)CC(=O)N(Cc3ccccc3Cl)[C@@H]2c2ccc(CO)cc2I)cc1 | 0.114 |
| COc1ccc([Si](C)(C)[C@@H]2[C@@H](CCn3cc([C@H](O)c4ccccc4)nn3)O[C@]3(C(=O)N(Cc4cccc(N5CCOC5=O)c4)c4ccccc43)[C@H]2C)cc1 | -0.117 |
| CCN(CC)c1ccc(N2CC=CC34O[C@@H]5/C=C\CCCOC(=O)C5[C@H]3C(=O)N(C(CO)C(C)C)[C@@H]4C2=O)cc1 (some centres undefined) | -0.168 |
| Cc1ccc(S[C@]2(C(=O)NC3CC3)CC(=O)N(Cc3ccccc3)[C@@H]2c2ccc(CO)cc2)cc1 | 0.0704 |

| SMILES | composite z-score |
| --- | --- |
| O=C1OCCC/C=C\[C@H]2OC34C=CCN(Cn5nnc6ccccc65)C(=O)[C@H]3N(CCCCCO)C(=O)[C@@H]4C12 (some centres undefined) | -0.114 |
| CCN(CC)c1ccc(N2CC=CC34O[C@@H]5C=CCCOC(=O)C5[C@H]3C(=O)N(CCCCCO)[C@@H]4C2=O)cc1 (some centres undefined) | -0.126 |
| O=C1O[C@@H](c2ccccc2)[C@@H](c2ccccc2)N2[C@@H](c3ccccc3OCCO)[C@]3(C(=O)Nc4ccc(C#CC5(O)CCCCCC5)cc43)[C@@H](C(=O)Nc3nc4ccccc4s3)[C@H]12 | 0.01 |
| CCOC(=O)C1=C[C@@H](C(C)C)N(S(=O)(=O)c2ccc(C)cc2)[C@H]1c1ccc(C(C)C)cc1 | 0.112 |
| C=CCC(OC(C)=O)[C@@H]1[C@@H](N(Cc2cccc3ccccc23)C(=O)c2cccc3ccccc23)c2cc(OCCCO)ccc2N1C(=O)c1ccc2ccccc2n1 (some centres undefined) | -0.0102 |
| [N-]=[N+]=NCc1ccccc1C[C@]1(C(=O)NCCN2CCOCC2)N=C(c2ccc(OCCCO)cc2)O[C@H]1c1ccccc1N=[N+]=[N-] | 0.149 |
| CC1=C2[C@@H](CCc3ccccc3)OB(O)C[C@@H]2n2c(=O)n(-c3ccccc3)c(=O)n2C1 | -0.179 |
| COc1cc2c(cc1OC)CN(C(=O)[C@@H]1[C@H]3C(=O)O[C@H](c4ccccc4)[C@H](c4ccccc4)N3[C@H](c3ccccc3OCCO)[C@@]13C(=O)Nc1ccc(C#CCNC(N)=O)cc13)CC2 | 0.257 |
| C=C[C@H](C)[C@@H](O)c1ccc(O)c2ccccc12 | -0.254 |
| O=C1O[C@H](c2ccccc2)[C@H](c2ccccc2)N2[C@H]1[C@@H](C(=O)O)[C@]1(C(=O)Nc3ccc(C#CC4(O)CCCCCC4)cc31)[C@H]2c1ccc(OCCO)cc1 | -0.124 |
| CC(=CC1CCCCC1)[C@@H](NC(=O)c1ccc(C(F)(F)F)cc1)c1ccc(-c2ccccc2)cc1 | 0.0943 |
| CN1C(=O)C2C(C1=O)C1C=C(CCCO)C2C(c2cccs2)N1C (centres undefined) | -0.384 |
| CC(C)NC(=O)[C@@]1(Cc2ccccc2I)c2ccccc2C(=O)N(Cc2ccccc2)[C@H]1c1ccc(CO)cc1 | -0.0354 |
| C=C(COC)C(=O)CC[C@H](OC(C)=O)c1cccc(OCCO)c1 | -0.158 |
| [N-]=[N+]=NCc1ccccc1[C@H]1OC(c2ccc(OCCCO)cc2)=N[C@@]1(CCS(=O)(=O)c1ccccc1)C(=O)N1CCOCC1 | 0.663 |
| COC(=O)[C@@]1(Cc2ccc(OC)cc2)[C@H]2c3cc(C(=O)N4CCCC4)n(CCc4c[nH]c5cc(F)ccc45)c3C[C@H]2CN1C(=O)c1ccccc1 | 0.776 |
